PubChem BioAssay AID1986 (Sanford-Burnham Center for Chemical Genomics, 2009)
Out of some 290,000 compounds screened, about 890 (0.31%) were called active. Cut-off read from the data, not from the text of the source: active = inhibition mostly above about 52% (no sharp cut-off); inactive = mostly below about 76%. For the sample, actives were picked, then their nearest neighbours and some compounds at random.

Experiment: cell-free HIV fusion peptide-binding blockers – biochemical, uHTS, fluorescence dequenching, primary screen (AID 1986)
Settings: 30 min, stronger effect = higher value
[1] = measured here: repeat confirmation average inhibition, at 18.6 µM

SMILES | inhibition (at 20 µM) | inhibition [1]
COc1ccc(C2CC(c3c(-c4ccccc4)c4cc(Cl)ccc4[nH]c3=O)=NN2C(=O)CCC(=O)O)cc1 (configuration not stated) | 15.1% (inactive) | –
CCOC(=O)c1nnn(-c2nonc2N)c1CN1CCCC1 | -0.2% (inactive) | –
NS(=O)(=O)c1ccc(Nc2nc3ccccc3nc2NS(=O)(=O)c2cccc([N+](=O)[O-])c2)cc1 | 69.6% (active) | –
Nc1c(C(=O)N/N=C/c2ccccc2Cl)oc2nc(-c3ccccc3)cc(-c3ccco3)c12 | 51.3% (active) | 69.2%
CC(C)(C)c1ccc(/C=C2\Oc3c(ccc(O)c3CN3CCN(CCO)CC3)C2=O)cc1 | 17.8% (inactive) | –
Cc1c(NC(=O)c2c(F)cccc2F)c(=O)n(-c2ccccc2)n1C | 0.4% (inactive) | –
CC(C)(C)C(=O)N=C1SC2CS(=O)(=O)CC2N1c1ccc2c(c1)OCO2 (configuration not stated) | -0.3% (inactive) | –
COC(=O)CC1COc2ccccc2N1C(=O)c1ccc(Cl)cc1 (configuration not stated) | -3% (inactive) | –
Cc1ccc(C(=O)CC(C(=O)O)n2cncn2)cc1 (configuration not stated) | 1.7% (inactive) | –
O=C(CN1C(=O)/C(=C/c2ccco2)SC1=S)Nc1ccc(C(=O)O)c(O)c1 | 76.4% (active) | –
O=C(CN1CCN(c2ccccc2)CC1)N1CCc2[nH]c3ccccc3c2C1 | 2% (inactive) | –
O=C(NNC(=S)NC1CCCCC1)c1ccccc1O | 3.3% (inactive) | –
COc1ccc(/C=C(\C#N)c2nc3ccc(C)cc3[nH]2)cc1Oc1ccc(C(F)(F)F)cc1[N+](=O)[O-] | 10% (inactive) | –
COc1cc(N=Cc2c(O)c3ccccc3oc2=O)c(OC)cc1Cl | 73.9% (active) | 196%
O=C(Nc1ccc(Cl)cc1C(=O)O)c1ccc2c(c1)C(=O)N(Cc1ccco1)C2=O | 50% (active) | –
O=C(NC1CC1)C1CCN(C2CCN(C(=O)Cc3ccc4c(c3)OCO4)CC2)CC1 | 0.5% (inactive) | –
O=Cc1ccc2noc(-c3ccc(Cl)cc3)c2c1 | 28.2% (inactive) | –
CCCn1cnc2scc(-c3ccc(C)cc3)c2c1=O | -1.9% (inactive) | –
Oc1ccc2nnc3c(Br)cnn3c2c1 | 82.2% (active) | 59.6%
CCOC(=O)C(C)N1C(=O)S/C(=C\c2ccc(-c3ccccc3C(=O)O)o2)C1=O (configuration not stated) | 22.7% (inactive) | –
O=C(N=Nc1c(O)[nH]c2ccccc12)c1ccc(CN2CCOCC2)cc1 | -1.7% (inactive) | –
N#Cc1c(N)sc(=S)c2c1CCCCC2 | 50% (active) | –
COc1cc(/C=N\Nc2ccc([N+](=O)[O-])cc2)ccc1OCC(=O)Nc1ccc(C)c(C)c1 | 27.8% (inactive) | –
Cc1ccccc1NC(=O)CN1C(=O)S/C(=C\c2ccc(-c3cc(C(=O)O)ccc3C)o2)C1=O | 69.3% (inactive) | 19.9%

SMILES | inhibition (at 20 µM) | inhibition [1]
O=C(O)c1ccc(COc2ccccc2/C=C2/NC(=O)N(c3cccc(Cl)c3)C2=O)cc1 | 53.3% (active) | –
O=C(COc1ccc(Cl)cc1Cl)Nc1ccc2nc3n(c(=O)c2c1)CCCC3 | -2.9% (inactive) | –
Cc1ccc(S(=O)(=O)Nc2nc(-c3ccc(F)cc3)cs2)cc1 | 20% (inactive) | –
CCN(CC)c1ccc(NC(=O)COC(=O)/C=C/c2nc3ccccc3s2)cc1 | -1.3% (inactive) | –
CS(=O)(=O)Nc1ccc(C(=O)Nc2ccc3c(c2)OCO3)cc1 | -0.8% (inactive) | –
O=C(CN1c2ccccc2Sc2ccccc21)N/N=C/c1ccc(Cl)cc1 | -1% (inactive) | –
COc1cccc(/C=c2\sc3nc(-c4cccs4)nn3c2=O)c1OC | 2.8% (inactive) | –
O=C(N/N=C/c1ccc([N+](=O)[O-])o1)c1cn(-c2ccccc2)nc1-c1ccc(Cl)cc1 | 64% (active) | –
COc1cc(N2CCCC2)c(OC)cc1C=O | -2.7% (inactive) | –
CC(=O)N1CCC(=O)Nc2ccc([N+](=O)[O-])cc21 | -0.3% (inactive) | –
COc1ccc2nc(SCC(=O)Nc3nonc3C)[nH]c2c1 | 0.1% (inactive) | –
CCOc1cc(/C=C2/C(=N)N3N=C(CC)SC3=NC2=O)ccc1OC(=O)c1ccco1 | 12.4% (inactive) | –
Cc1ccc2nc(/C(C#N)=C\c3ccc(N4CCOCC4)o3)[nH]c2c1 | 28% (inactive) | –
Cc1csc(N/N=C/c2ccc(O)c([N+](=O)[O-])c2)n1 | 0% (inactive) | –
O=C(Nc1cccc(S(=O)(=O)N2CCCCC2)c1)c1ccccc1NS(=O)(=O)c1ccc(F)cc1 | 58% (inactive) | 26%
COc1cc(/C=C2\C(=N)N3N=C(S(C)(=O)=O)SC3=NC2=O)ccc1OS(=O)(=O)c1ccc(C)cc1 | 76.5% (active) | –
Cc1ccc(SCCNCc2ccco2)cc1 | 0.3% (inactive) | –
CCN1C(=O)/C(=C/N2CCc3ccccc32)SC1=S | 112% (active) | 63%
COc1cc2c(cc1NC(=O)CSc1ccc(C)cc1)oc1ccccc12 | 0.2% (inactive) | –
Cc1ccc(C(C(=O)NC2CCCCC2)N(Cc2ccco2)C(=O)Cn2cnc3ccccc32)cc1 (configuration not stated) | -1.8% (inactive) | –
COC(=O)c1ccc(N2NC(=O)/C(=C/c3ccc(-c4ccc(Cl)c(C(=O)O)c4)o3)C2=O)cc1 | 54.7% (active) | –
N#C/C(=C/c1ccc(N2CCCCC2)o1)C(=O)Nc1ccc(Cl)cc1 | 44.8% (inactive) | –
COc1ccc(OC)c(C2Nc3c(Cl)ccc(C(=O)O)c3C3C=CCC32)c1 (configuration not stated) | 38.2% (inactive) | –
Cc1cc2nc(-c3ccc(SCc4ccc(C#N)cc4)nc3)[nH]c2cc1C | 8.6% (inactive) | –

SMILES | inhibition (at 20 µM) | inhibition [1]
COc1ccc(CC(=O)N/N=C/c2ccc(-c3cccc(C(=O)O)c3)o2)cc1OC | 28.8% (inactive) | –
Cc1cc(C)c2nc(-n3nc(C)cc3N)cc(C)c2c1 | -0.5% (inactive) | –
CC(=O)Nc1ccc(C(=O)N/N=C/C2CC3C=CC2C3)cc1 (configuration not stated) | -0.7% (inactive) | –
CCOc1ccc2c(c1)c1nnc(SCC(=O)NC3CC3)nc1n2C | -0.7% (inactive) | –
CC1=C(C(=O)NC2CCCc3c2cnn3-c2cccc(C)c2C)OCCO1 (configuration not stated) | -0.2% (inactive) | –
COc1ccc(CC(=O)Nc2c3c(nn2-c2cccc(Cl)c2)CS(=O)(=O)C3)cc1 | -2% (inactive) | –
c1ccc2c(c1)nc(CN1CCOCC1)n1c3ccccc3nc21 | 2.2% (inactive) | –
Cc1cccc(C(=O)N/C(=C/c2ccco2)C(=O)N2CCCCCC2)c1 | 0% (inactive) | –
CCOC(=O)/C(C#N)=N/Nc1ccc(S(=O)(=O)N2CCc3ccccc32)cc1 | 5.4% (inactive) | –
COc1ccc(C=C(c2nc3ccccc3s2)c2nc3ccccc3s2)cc1O | 57.6% (active) | –
CCC1=NN2C(=N)/C(=C\c3ccc(SCc4ccco4)o3)C(=O)N=C2S1 | -2.8% (inactive) | –
O=C(O)c1cc(-c2ccco2)nc2cc3ccccc3cc12 | 35.7% (inactive) | –
CCN(CC)c1ccc2c(Cl)cc(=O)oc2c1 | 3.7% (inactive) | –
COc1cc(-c2cc(=O)c3ccccc3o2)ccc1O | -1.9% (inactive) | –
O=C1NC(=O)/C(=C\c2ccccc2OCc2ccccc2)S1 | 47.5% (inactive) | –
CCc1nnc(NS(=O)(=O)c2ccc(NC(=S)NC(=O)/C=C/c3ccccc3)cc2)s1 | 60.8% (active) | –
Oc1ccccc1/C=N/n1c(-c2ccccc2)n[nH]c1=S | 0.3% (inactive) | –
COCCN1C(=O)/C(=C/c2ccc(N3CCCC3)cc2C)SC1=S | 147% (inactive) | –
CCn1c(C)c(C(C)=O)c(N2CCN(c3ccccn3)CC2)nc1=S | 6.8% (inactive) | –
CCOc1ccccc1N1CC(C(=O)Nc2ccccc2N2CCOCC2)CC1=O (configuration not stated) | -1.3% (inactive) | –
O=C(O)C(c1ccccc1)N1C(=O)/C(=C/c2cccs2)SC1=S (configuration not stated) | 14.3% (inactive) | –
Cc1cc[n+](-c2nc3ccccc3nc2[N-]S(=O)(=O)c2ccccc2)cc1 | 12.1% (inactive) | –
COc1cc(OC)c(OC)cc1CN1CCN(C(=O)CC(C)C)CC1 | -0.6% (inactive) | –
O=C(O)CC/C(=C\c1ccc(Cl)c([N+](=O)[O-])c1)c1nc2ccccc2s1 | 13.2% (inactive) | –

SMILES | inhibition (at 20 µM) | inhibition [1]
CCOC(=O)c1c(/N=C/C2=C(O)CC(C)(C)CC2=O)sc(C)c1C | 1.6% (inactive) | –
C[n+]1ccc(/C=C/c2c[nH]c3ccccc23)cc1 | 82.6% (active) | –
O=C1OC(/C=C/c2ccc(Cl)cc2)=NC/1=C/c1ccco1 | 56.5% (active) | –
Cc1c(NC(=O)/C(=C/c2cccs2)c2cccs2)c(=O)n(-c2ccccc2)n1C | 6.2% (inactive) | –
CCOCCCNc1nc2c(C)cccn2c(=O)c1/C=C1\SC(=S)N(CC(C)C)C1=O | 58.9% (active) | 63.6%
O=c1[nH]c2ccccc2nc1/C=C(\O)c1cccs1 | 66.1% (active) | –
O=C(c1ccco1)N1CCN(c2ccc([N+](=O)[O-])c(N3CCOCC3)c2)CC1 | 0.8% (inactive) | –
CCOC(=O)C1=C(C)N(CC)C(=S)NC1c1ccccc1OC(F)F (configuration not stated) | -2% (inactive) | –
COc1cc(CO)cc(Br)c1OCC(=O)O | 0% (inactive) | –
CCC(=O)Nc1cc(Cl)ccc1C(=O)O | -0.2% (inactive) | –
COc1ccc2c(ccc[n+]2CC(=O)c2ccccc2)c1 | 1.3% (inactive) | –
COc1ccnc(CN(C)C(=O)C2CCC(=O)N(Cc3cccc(C(F)(F)F)c3)C2)c1 (configuration not stated) | 4.4% (inactive) | –
COc1ccccc1NC(=O)C(C)OC(=O)C1CC(=O)N(c2ccc3c(c2)OCCO3)C1 (configuration not stated) | 1.1% (inactive) | –
CC(C)c1ccc2c(c1)c(SC(C)(C)C)c(CC(C)(C)C(=O)O)n2Cc1ccc(Cl)cc1 | 53.9% (active) | –
CN1C(=O)/C(=C\c2ccc(N(C)C)cc2)OC1=S | 78.5% (active) | 83.9%
O=C(Nc1nnc(-c2ccco2)s1)C1CCCCC1 | 2.3% (inactive) | –
CCCc1nc(SC)[nH]c(=O)c1C | -0.9% (inactive) | –
O=C(COc1ccc(F)cc1)N(Cc1cccs1)C1CCS(=O)(=O)C1 (configuration not stated) | 3.2% (inactive) | –
CCN(c1ccccc1)S(=O)(=O)c1ccc(OCC(=O)Nc2cc(C)on2)cc1 | -4% (inactive) | –
Nn1c(SCc2cccc(Br)c2)nnc1-c1cccnc1 | -2% (inactive) | –
Cn1c(=O)oc2cc(S(=O)(=O)N3CCCC(C(=O)N4CCc5ccccc5C4)C3)ccc21 (configuration not stated) | 2.2% (inactive) | –
Cc1cc(C(F)F)n2ncc(C(=O)NC3CCCCCC3)c2n1 | 3.7% (inactive) | –
